Compounds with a hit are over-represented: about 1.6% of the library has one in this group of screens.
KCNQ2 pot = potentiators of rat KCNQ2 potassium channel; O88943; CHO-K1 KCNQ2, FluxOR thallium flux fluorescence; hits give high values; B-score at 10 µM; 0.54% of 310,000 active;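 active means fluorescence ratio B-score at least 3 SD of library B-scores, with initial fluorescence B-score within 3 of them, cut at about 5.3 in these data; same plate scores as AID 2156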;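 further: B-score of peak minus minimum over baseline fluorescence ratio after K+ and Tl+ stimulus; positive B-score means potentiation of KCNQ2 with more thallium influx and brighter signal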
KCNQ2 block = KCNQ2 (rat) channel inhibition | O88943 | CHO-K1 KCNQ2, FluxOR thallium flux, 20 min; hits give low values | B-score at 10 µM | 1.1% of 310,000 active | AID 2156;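 active means fluorescence ratio B-score at most minus 3 library SDs, with starting brightness B-score within 2 library SDs, cut at about -5.5 in these data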
Kir21 confirm = confirmation of mouse Kir2.1 potassium channel inhibitors | Tl flux remaining, % of negative control (hits give low values), % at 10 µM | AID 2032 | Kir2.1-expressing cells, FluxOR thallium flux fluorescence; hits give low values | 41% of 2,300 active | shares compounds with KCNQ2 pot;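 active means Primary-screen hit whose thallium flux fell at least 3 control SD below untreated wells in both duplicates, with normal baseline fluorescence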
Target sequence (P35561 whole entry, looked up): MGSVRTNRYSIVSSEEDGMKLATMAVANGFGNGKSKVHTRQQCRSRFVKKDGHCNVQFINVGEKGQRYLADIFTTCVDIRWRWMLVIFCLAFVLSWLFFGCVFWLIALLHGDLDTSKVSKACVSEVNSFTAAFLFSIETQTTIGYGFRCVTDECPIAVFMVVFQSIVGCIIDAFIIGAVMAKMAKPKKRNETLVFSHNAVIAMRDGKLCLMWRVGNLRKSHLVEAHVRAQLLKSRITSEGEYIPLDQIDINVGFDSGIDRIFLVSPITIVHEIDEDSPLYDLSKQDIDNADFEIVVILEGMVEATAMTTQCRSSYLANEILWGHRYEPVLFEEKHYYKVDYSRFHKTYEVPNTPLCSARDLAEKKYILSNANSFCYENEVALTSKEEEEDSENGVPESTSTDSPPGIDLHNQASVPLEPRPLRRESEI
HEK293 Tl flux = alters thallium flux in parental HEK293 cells, Kir2.1 counter-screen; shares compounds with KCNQ2 pot; FluxOR thallium flux fluorescence; 0% = unstimulated blank wells; FluxOR signal as % of negative control (100 = no effect), % at 10 µM; 19% of 2,300 active;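 active means dye signal at least 3 control SD above or below untreated wells in both duplicates, raw fluorescence within 3, either direction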;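 further: percent is based on the flux ratio of peak minus minimum fluorescence over baseline F0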
CHO-K1 ctr = alters thallium flux in parental CHO-K1 cells, KCNQ2 counter-screen; AID 2282; 43% of 1,200 active; shares compounds with KCNQ2 pot; FluxOR thallium flux fluorescence; zero = vehicle mean+3SD, 100% = vehicle-minus-blank window; activity increase over 3SD of controls, % at 10 µM;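 active means signal rise of at least 3 SD above the untreated control mean, in both duplicate wells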;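 further: counter screen of KCNQ2 potentiator hits so any rise reflects channel-independent effects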
KCNQ1 sel pot = human KCNQ1 counter-target activity of KCNQ2 potentiators; shares compounds with KCNQ2 pot; CHO KCNQ1 stable, FluxOR thallium flux fluorescence; beyond 3SD, as % of vehicle-control signal; activation over 3SD threshold, % at 10 µM; 28% of 1,200 active;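 active means fluorescence ratio rise of at least 3 SD of vehicle wells above their mean, in both replicate wells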
KCNQ2 pot conf = confirmation of rat KCNQ2 potassium channel potentiators; potentiation, less the hit threshold, % at 10 µM; shares compounds with KCNQ2 pot; 68% of 1,200 active; CHO-KCNQ2 cells, FluxOR thallium flux fluorescence;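 active means fluorescence ratio rising 3 SD or more over the vehicle control mean in both replicates, plus primary screen hit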;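 further: peak minus minimum thallium fluorescence divided by baseline after K/Tl stimulus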
Kir21 spec = selectivity of KCNQ2 potentiators: effect on mouse Kir2.1 | 2% of 1,200 active | activity over 3SD threshold, % at 10 µM | shares compounds with KCNQ2 pot | HEK293 Kir2.1, FluxOR thallium flux fluorescence;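 active means fluorescence ratio rise of at least 3 SD above the vehicle-control mean, seen in both replicates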
KCNQ2 W236L pot = rat KCNQ2 W236L mutant potentiation by KCNQ2 potentiators. shares compounds with KCNQ2 pot. CHO KCNQ2-W236L, automated patch clamp current. current increase over 3SD of negative controls (%), hits give high values, % at 25 µM. 10% of 940 active. AID 2558;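 active means current increase at least 3 SD of the untreated controls above them in both duplicate recordings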
Hits are given with their value; 0 = inactive; - = no result given; ! = not active in a repeat.

SMILES	KCNQ2 pot	KCNQ2 block	Kir21 confirm	HEK293 Tl flux	others
CN(CC(=O)Nc1ccccc1Cl)C(=O)COC(=O)c1cnccn1	-	0	-	-
CN(C)c1ccc(Nc2nc(N)c3ccccc3n2)cc1	0	0	32.5%	0
CS(=O)(=O)N(Cc1ccccc1)c1ccc(C(=O)Nc2ccc(C(N)=O)cc2)cc1	-	0	0	0
CS(=O)(=O)c1ccccc1-c1nnc(NC(=O)c2ccc3ncsc3c2)o1	-	0	-	-
CN1CCN(C2Cc3ccc(F)cc3Sc3cc(F)c(Cl)cc32)CC1 (centres undefined)	-	0	-	-
Nc1c(Cl)cc(-c2csc(N3CCCC3c3nc4cc(Cl)c(N5CCCCC5)cc4n3CCOCCO)n2)cc1Cl (centres undefined)	6.3	0	0	0	CHO-K1 ctr=3.5;KCNQ1 sel pot=0;KCNQ2 pot conf=0;Kir21 spec=0;KCNQ2 W236L pot=0
CCC(=O)Nc1ccc(N2CCCCC2)c(C(=O)Nc2ccc(OC)cc2)c1	0	0	-	-
Cc1ccc(S(=O)(=O)CC(O)COc2ccc(F)cc2Cl)cc1 (centres undefined)	0	0	-	-
O=C(OCC#CCSc1nnc(-c2ccccc2)o1)c1cccs1	-	0	-	-
Cc1ccc(S(=O)(=O)NCC(=O)N2CCN(S(=O)(=O)c3ccc(Cl)cc3)CC2)cc1C	-	0	-	-
CN(C)C(=O)c1cc(C(=O)c2c(F)cccc2F)c[nH]1	0	0	-	-
COc1cc2c(cc1OC)C(c1ccc(Br)cc1)NC(=O)C2 (centres undefined)	0	0	-	-
CC(C)c1ccc(NC(=O)N2CCN(S(=O)(=O)c3ccccc3)CC2)cc1	7.3	0	-	-	CHO-K1 ctr=0;KCNQ1 sel pot=0;KCNQ2 pot conf=0;Kir21 spec=0;KCNQ2 W236L pot=0
CC(CC(=O)Nc1nnc(CC(C)(C)C)s1)c1ccccc1 (centres undefined)	-	0	-	-
CC(C)CN1C(=O)/C(=C/c2cccs2)NC1=S	12.4	0	0	321.5%	CHO-K1 ctr=0;KCNQ1 sel pot=0;KCNQ2 pot conf=56.9;Kir21 spec=0;KCNQ2 W236L pot=0
Cn1cc(C(=O)c2ccc(Cl)cc2Cl)cc1C(=O)N/N=C(\N)COc1cccc(C(F)(F)F)c1	0	0	-	-
COc1ccc(Nc2ncnc3ccc(C)cc23)cc1	0	0	52%	168%
O=C(Nc1ccc(Cl)cc1Cl)c1n[nH]c(Cn2cncn2)n1	7.1	0	0	0	CHO-K1 ctr=0;KCNQ1 sel pot=50;KCNQ2 pot conf=0;Kir21 spec=0;KCNQ2 W236L pot=0
CCN(CC)c1nc2c(c(=O)n(C)c(=O)n2C)n1CCCc1ccccc1	-	0	-	-
Cc1ccccc1NC(=O)C1C2CCCCC21 (centres undefined)	-	0	-	-
O=C(N1CCOCC1)N1c2ccccc2Sc2ccccc21	-	0	-	-
CC(C)Cc1ccc(C(C)C(N)=NCCc2ccccc2)cc1 (centres undefined)	-	0	0	0
CC(C)(C)OC(=O)NCCc1nnc(SCc2ccccc2)o1	-	0	45%	77%
CCc1cc2c(=O)n(CCC(C)C)c(=S)[nH]c2s1	17	0	0	371%	CHO-K1 ctr=14;KCNQ1 sel pot=0;KCNQ2 pot conf=57;Kir21 spec=0;KCNQ2 W236L pot=0
C=CCn1c(=NC(=O)c2ccccc2[N+](=O)[O-])sc2cc(S(C)(=O)=O)ccc21	-	0	-	-
SMILES	KCNQ2 pot	KCNQ2 block	Kir21 confirm	HEK293 Tl flux	others
Cc1cc(C)c(S(=O)(=O)NCc2ccc3c(c2)OCO3)cc1C	-	0	-	-
COc1cccc(CNc2ccc3[nH]c(=O)[nH]c3c2)c1OCc1ccccc1F	0	0	66%	0
C/C(=N\NC(=O)c1c[nH]c2ccccc12)c1ccc(C)o1	0	0	-	-
COc1ccc(Nc2nc3ccccc3nc2-n2nc(C)cc2C)cc1	-	0	-	-
Cc1c(Cl)c([N+](=O)[O-])nn1CC(=O)NC12CC3CC(CC(C3)C1)C2	0	0	-	-
N=c1n(Cc2ccc(Cl)cc2)c2ccccc2n1CC(O)COc1ccccc1 (centres undefined)	-	0	-	-
C/C(=N\NC(=O)c1cc2ccccc2cc1O)c1cccs1	7.7	0	0	0	CHO-K1 ctr=102;KCNQ1 sel pot=0;KCNQ2 pot conf=0;Kir21 spec=0
Fc1ccc([C@@H]2CCNC[C@H]2COc2ccc3c(c2)OCO3)cc1	0	-6!	34%	0
Cc1ccc2c(c1)CCCN2C(=O)CSc1ccccc1	-	0	-	-
COC(=O)CSc1n[nH]c(-c2ccncc2)n1	0	0	-	-
CC(C)Oc1ccc(C2CC(=O)N(C)C2=O)cc1 (centres undefined)	0	0	-	-
COc1ccccc1CN=C1Nc2ccccc2CS1	-	0	58.5%	0
O=C(NCc1ccc(Cl)cc1Cl)Nc1ccccc1	11	0	0	0	CHO-K1 ctr=0;KCNQ1 sel pot=4.9;KCNQ2 pot conf=29;Kir21 spec=0;KCNQ2 W236L pot=9.9%
CC(NC(=O)C1CCCCC1)c1ccc2c(c1)OCCO2 (centres undefined)	5.7	0	0	0	CHO-K1 ctr=6.0;KCNQ1 sel pot=39;KCNQ2 pot conf=8.5;Kir21 spec=0;KCNQ2 W236L pot=0
Cc1ccc(NC(=Nc2ccc(Br)cc2)N2CCOCC2)cc1C	-	0	-	-
COc1ccccc1NC(=O)c1coc(=O)c(Br)c1	-	0	-	-
CCCN1CC=C2C(C#N)=C(N)C(C#N)(C#N)C(c3cccc(OC)c3OC)C2C1 (centres undefined)	-	0	-	-
Cc1ccc2c(C)c(C(=O)NCCN3CCCC(O)C3)oc2c1C (centres undefined)	0	0	-	-
C/C(=N\NC(=O)c1cc2ccccc2cc1O)c1ccc(C)o1	6.7	0	0	412%	CHO-K1 ctr=0;KCNQ1 sel pot=1.0;KCNQ2 pot conf=67;Kir21 spec=0;KCNQ2 W236L pot=0
O=C(CCN1CCOCC1)N1c2ccccc2Sc2ccc(Cl)cc21	-	0	-	-
Cc1ccc(C)c(OCC(O)CN2CCC(Cc3ccccc3)CC2)c1 (centres undefined)	-	0	49%	0
COC(=O)Cc1[nH]n(-c2ccccc2)c(=O)c1C=Nc1ccc(C)cc1	-	0	-	-
O=C(O)CN1CCCC1=Nc1ccccc1	-	0	-	-
CC(C)=CCc1c(-c2ccc(O)cc2O)oc2cc3c(c(O)c2c1=O)C=CC(C)(C)O3	-	0	-	-
O=C(Nc1cccc(-c2cccc(Cl)c2)c1)C1CCN(Cc2ccc(CO)o2)CC1	-	0	63%	0
SMILES	KCNQ2 pot	KCNQ2 block	Kir21 confirm	HEK293 Tl flux	others
Cc1cc(O)ccc1N1C(=O)c2cccc3cc([N+](=O)[O-])cc(c23)C1=O	-	0	-	-
CC(C)CC(COCc1cccc(C(F)(F)F)c1)N1CCN(C(=O)c2cccc(C(F)(F)F)c2)CCC1=O (centres undefined)	-	0	-	-
Cc1sc2cc3c(c(C(=O)c4ccccc4)[n+]2c1C)-c1cccc2cccc-3c12	0	-8.22	27.0%	63.5%
COc1ccc(NC(=O)c2cc3c(Cl)nc4ccccc4c3s2)c(OC)c1	0	0	-	-
COC(=O)C1=NN(C(=O)c2cccc(Br)c2)C(O)(c2ccc(Cl)cc2)C1 (centres undefined)	15.8	0	0	0	CHO-K1 ctr=18.3;KCNQ1 sel pot=0;KCNQ2 pot conf=65.2;Kir21 spec=0;KCNQ2 W236L pot=0
CC(O)[C@H]1CNC(=O)C(=O)N1CCc1cc(C(F)(F)F)cc(C(F)(F)F)c1 (some centres undefined)	-	0	-	-
CC(=O)C(Cc1ccccc1)NC(=O)CCl (centres undefined)	-	0	-	-
N#Cc1nc(Cc2cccc3ccccc23)oc1N1CCN(c2ccccc2)CC1	-	0	-	-

Compound activity from PubChem.
